PDI inh: blocks human protein disulfide isomerase activity. AID 588391. actives 0.052% (n = 350,000). PDI insulin aggregation turbidity, A650, 90 min. inhibition, % at 10 µM;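 active means mean inhibition across replicates of 30% or more, whatever share of single replicates reach that level; inconclusive means mean inhibition below 30% while every single replicate reaches 30%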
PvdQ acylase: blocks Pseudomonas aeruginosa PvdQ acylase activity; purified PvdQ acylase, fluorescence plate reader; inhibition, % at 10 µM; actives 0.063% (n = 340,000); AID 488965; in the data active means inhibition above about 30%, passing the limit was not always enough; inconclusive means no clear call, values can overlap the other calls;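 further: 0% = vehicle neutral wells and 100% = reference inhibitor wells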
Vif inh: inhibitors of HIV Vif; HEK293T cells, Vif self-association by quenched fluorescence, imaging, 24 h; actives 0.35% (n = 340,000); inhibition, % at 7.49 µM; AID 602346; in the data active means inhibition above about 50%, passing the limit was not always enough; inconclusive means no clear call, values can overlap the other calls; inactive means below about 31%
ERp5 block: inhibitors of human ERp5; inhibition, % at 9.99 µM; ERp5 insulin aggregation, absorbance 650 nm, 90 min; AID 651711; Q15084; actives 0.05% (n = 350,000);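 active means mean replicate inhibition above about 25%, with every replicate also reaching it, limit read from the data, passing the limit was not always enough; inconclusive means only one of those two criteria met; inactive means neither criterion met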
Target sequence (Q15084 whole entry, looked up): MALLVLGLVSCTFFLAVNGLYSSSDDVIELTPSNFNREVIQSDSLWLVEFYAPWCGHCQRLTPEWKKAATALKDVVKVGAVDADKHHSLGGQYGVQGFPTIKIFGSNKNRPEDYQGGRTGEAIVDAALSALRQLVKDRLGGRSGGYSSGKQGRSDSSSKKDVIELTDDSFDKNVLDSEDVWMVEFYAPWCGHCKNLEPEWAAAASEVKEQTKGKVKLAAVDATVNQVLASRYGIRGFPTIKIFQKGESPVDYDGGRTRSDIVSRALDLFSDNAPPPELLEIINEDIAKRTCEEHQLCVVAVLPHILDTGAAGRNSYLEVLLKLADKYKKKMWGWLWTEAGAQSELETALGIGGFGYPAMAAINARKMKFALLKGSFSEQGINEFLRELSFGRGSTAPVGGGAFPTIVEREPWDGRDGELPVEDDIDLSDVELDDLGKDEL
N-glyco inh: N-linked glycosylation inhibition; reporter increase, % at 12.5 µM; AID 588692; D54 ERlucT glycosylation luciferase reporter, 24 h; percent of 100 nM tunicamycin response; actives 0.23% (n = 360,000);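 active means mean luciferase reporter signal, scaled so untreated is 0 and the glycosylation-blocking control 100, at or above a set limit in every replicate; inconclusive means mean reaches the limit but not every replicate does; inactive means mean below the limit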;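 further: luciferase carries N-glycosylation sites so blocking glycosylation raises the light; 0% = median of neutral control wells and 100% = median of 100 nM tunicamycin wells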
* hit, by the source's call. This is a sample that favours compounds with a hit; in the whole collection about 0.56% have one here.

CC(=O)N1[C@@H]2c3ccc(-c4ccccc4F)c(=O)n3C[C@H]1[C@H](CO)[C@H]2C(=O)NC1CCC1 was read as ERp5 block 0.8.
For c1ccc2c(c1)nc(N1CCOCC1)c1c3ccccc3[nH]c21 the results were PDI inh 0.5, PvdQ acylase -8.0, Vif inh 5.8, ERp5 block -10.2 and N-glyco inh 38.9*.
`COc1ccc(OC)c(-c2nn(-c3ccccc3)cc2C(=O)NCC(c2ccco2)N2CCCC2)c1` (stereo not drawn) gave PDI inh -0.3, PvdQ acylase 5.3, Vif inh 54.5*, ERp5 block -7.8 and N-glyco inh -3.0.
For CCC(C)(C)C(=O)O[C@H]1C[C@@H](C)C=C2C=C[C@H](C)[C@H](CC[C@@H]3C[C@@H](O)CC(=O)O3)[C@H]21 the results were PDI inh 2.7, PvdQ acylase 6.2, Vif inh 4.6, ERp5 block -3.9 and N-glyco inh 44.9*.
CCCC(=O)NC1=C(Cl)C(=O)c2ccccc2C1=O was read as PDI inh 2.6, PvdQ acylase -12.0, Vif inh 97.9*, ERp5 block 5.9 and N-glyco inh -3.1.
Screening C[C@H](CO)N1C[C@H](C)[C@@H](CN(C)C(=O)Nc2ccc(F)cc2)Oc2ccc(NS(=O)(=O)c3cccs3)cc2C1=O returned ERp5 block -3.7.
Screening CCCNC(=O)c1cc(C2CCCN(S(=O)(=O)c3cccc4cccnc34)C2)on1 (stereo not drawn) returned PDI inh 5.4, Vif inh 72.5*, ERp5 block -2.8 and N-glyco inh 0.1.
For NC(=O)CC(NC(=O)c1ccc(Br)cc1)c1ccc(NC2CCCCC2)c([N+](=O)[O-])c1 (stereo not drawn) the results were PDI inh -6.0, PvdQ acylase -15.1, Vif inh -1.3, ERp5 block 0.5 and N-glyco inh 24.2.
NC(=O)CC(NC(=O)Cc1ccc(Br)cc1)c1ccc(NC2CCCCCCC2)c([N+](=O)[O-])c1 (stereo not drawn) was read as PDI inh -6.1, PvdQ acylase -12.7, Vif inh 0.0, ERp5 block -2.3 and N-glyco inh 13.0.
Cc1cccc(Oc2ccc(NS(=O)(=O)c3ccc(C)c(C(=O)O)c3)cc2)c1 was read as PDI inh 5.7, PvdQ acylase -16.2, Vif inh 10.8, ERp5 block 26.1* and N-glyco inh 2.8.
COc1ccccc1/C=C1/SC(=S)N(C(C)C(=O)NC2C=CS(=O)(=O)C2)C1=O (stereo not drawn) was read as PDI inh -1.5, PvdQ acylase 4.4, Vif inh 55.2* and N-glyco inh 4.5.
For COc1ccc(NC(=O)C(=O)NNC(=O)COc2ccc(Cl)cc2)c(OC)c1 the results were PDI inh -7.8, PvdQ acylase 18.1 and ERp5 block 7.5.
COC(=O)N1C(=O)[C@](c2ccc(Cl)cc2)(C(C)C)N1C(=O)OC was read as PDI inh 3.6, PvdQ acylase -7.4, Vif inh 50.7*, ERp5 block -2.0 and N-glyco inh 0.6.
For CCOc1cc(N2CCOCC2)c(OCC)cc1NC(=O)c1[nH]c(C)c(C(C)=O)c1C the results were PDI inh 1.0, PvdQ acylase -11.9, Vif inh 7.7, ERp5 block -2.2 and N-glyco inh 29.0*.
Screening CCn1c2ccccc2c2cc(NC(=O)CNCc3ccccc3OC)ccc21 returned PDI inh -1.4, PvdQ acylase -14.3, Vif inh 4.1, ERp5 block 0.9 and N-glyco inh 29.3*.
`S=C1NC2=C(CCCC2=C2SCCS2)C(c2ccccc2)N1` (stereo not drawn) gave PDI inh 0.2, PvdQ acylase -25.3, Vif inh 10.0, ERp5 block -1.4 and N-glyco inh 414.5*.
`CC(=O)c1ccc(OC(=O)C(CCS(C)(=O)=O)N2C(=O)c3ccccc3C2=O)cc1` (stereo not drawn) gave PDI inh 2.8, PvdQ acylase -12.3, Vif inh 81.2* and N-glyco inh 1.9.
For Cc1ccc(C(=O)Nc2nc(-c3ccccn3)cs2)o1 the results were PDI inh 4.7, PvdQ acylase -23.2, Vif inh -20.8, ERp5 block 8.5 and N-glyco inh -5.7.
`COC(=O)C[C@@H]1C[C@H]2c3cc(NC(=O)Cc4ccncc4)ccc3O[C@H]2[C@@H](CO)O1` gave ERp5 block -0.4.
For CCOC(=O)c1ccc(-c2ccc(/C=N/NC(=O)CN(c3cccc(C)c3)S(C)(=O)=O)o2)cc1 the results were PDI inh 5.8, PvdQ acylase -16.6, Vif inh 5.3, ERp5 block -5.9 and N-glyco inh 28.2*.
For CCOc1ccc(N2C(=O)/C(=C/c3cccs3)N(CC(=O)OC)C2=S)cc1 the results were PDI inh 0.8, PvdQ acylase -12.7, Vif inh 97.5* and N-glyco inh 2.8.
Screening COc1cccc(C2NC(=S)NC3=C2CCc2ccccc23)c1 (stereo not drawn) returned PDI inh 3.2, PvdQ acylase 7.4, Vif inh 9.0, ERp5 block -0.2 and N-glyco inh 0.6.
COCCN(CC(=O)Nc1cccc(C)c1C)C(=O)/C=C/c1ccc2c(c1)OCCO2 was read as PDI inh -0.1, Vif inh -2.7, ERp5 block -1.8 and N-glyco inh 1.2.
COc1cc(C)c2sc3ccccc3c(=O)c2c1NCCN(C)C was read as PDI inh -1.4, Vif inh -5.9, ERp5 block 16.2 and N-glyco inh 21.2.
Screening C[C@H]1CN([C@@H](C)CO)C(=O)c2cc(C#Cc3cccc(F)c3)cnc2O[C@@H]1CN(C)C(=O)C1CCC1 returned ERp5 block 1.2.
For CCc1c(C)c(C#N)c2nc3ccccc3n2c1NCCN(C)C the results were PDI inh 23.2, PvdQ acylase -8.1 and N-glyco inh -2.1.
`COc1ccc(CC(=O)Nc2ccc(-c3ccc4nnc(C)n4n3)cc2)cc1OC` gave PDI inh -0.8, PvdQ acylase -3.5, Vif inh 13.3, ERp5 block -0.2 and N-glyco inh 30.4*.
`O=C(Nc1cccc(F)c1)c1cc(S(=O)(=O)N2CCOCC2)ccc1N1CCCC1` gave PDI inh -40.3, PvdQ acylase -0.2, Vif inh 2.5 and N-glyco inh 28.0*.
`O=C(c1cc(-c2ccccc2)nc2ccccc12)N1CCCC1` gave PDI inh -12.4, PvdQ acylase -12.2, Vif inh -5.9, ERp5 block 0.4 and N-glyco inh -1.7.
For COC(=O)C[C@H]1C[C@H]2c3cc(NC(=O)Cc4ccncc4)ccc3O[C@H]2[C@H](CO)O1 the results were ERp5 block 61.1*.
`CCCCN1C(=O)c2cccc3cc(O)cc(c23)C1=O` gave PDI inh 11.4, PvdQ acylase 7.2, Vif inh 15.2, ERp5 block 2.9 and N-glyco inh 2.9.
`COc1ccc(Cc2nnc(Nc3ccccc3)s2)cc1Br` gave PDI inh 5.9, PvdQ acylase -13.8, Vif inh 107.3*, ERp5 block 2.6 and N-glyco inh 0.1.
O=C(/C=C\Nc1ccc2c(c1)OCO2)c1ccc(Cl)s1 was read as PDI inh -0.1, PvdQ acylase -4.3, Vif inh 14.3, ERp5 block 2.9 and N-glyco inh -3.2.
